# Assay results reported in PubChem BioAssay (NCATS).
# Records with an inconclusive call do not appear. The source made the active and inactive calls. The call rests on the fitted dose curve; in most records, active means well fitted inhibition curve with a large enough effect; inconclusive means small, poorly fitted or top-dose-only effect, or effect the other way; inactive means flat fitted curve, though single readings scatter.
# Tested on: not listed separately
# Experiment: qHTS Assay for Lipid Storage Modulators (AID 1519)
# Conditions: Drosophila S3 cells, BODIPY lipid droplet/cell ratio, laser cytometry; measured here: lipid channel max response; cells loaded with oleic acid
# Outline: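 Cells seeded at 5,000 per well were treated with compounds over a concentration series and loaded with oleic acid (400 uM, as added). Lipid droplet fluorescence (488 nm excitation, 500-530 nm channel) was read by laser-scanning cytometry and normalized to 20 uM Triacsin C.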
row,SMILES,max response
1,O=c1[nH]c(=O)n([C@@H]2O[C@H](CO)[C@@H](O)[C@H]2O)cc1Br,-16.6%
2,COC1CC(O[C@H]2/C(C)=C/CC3CC(C[C@]4(CCC(C)C(C5CCCCC5)O4)O3)OC(=O)[C@H]3C=C(C)/C(=N/O)C4OC/C(=C\C=C\[C@@H]2C)[C@@]43O)OC(C)C1O (stereo not given in full),-0.335%
3,C#C[C@]1(O)CCC2C3CCC4=CC(=O)CCC4C3CC[C@@]21C (stereo not given in full),5.87%
4,CCC(C)C(=O)OC1CC(O)C=C2C=CC(C)C(CCC(O)CC(O)CC(=O)O)C21 (stereo not given),17.6%
5,OCC1OC(n2cnc3c(=S)nc[nH]c32)C(O)C1O (stereo not given),-0.429%

# Biological target: ATP-dependent 6-phosphofructokinase (Trypanosoma brucei brucei) (UniProt O15648)
# Sequence (O15648 whole entry, looked up): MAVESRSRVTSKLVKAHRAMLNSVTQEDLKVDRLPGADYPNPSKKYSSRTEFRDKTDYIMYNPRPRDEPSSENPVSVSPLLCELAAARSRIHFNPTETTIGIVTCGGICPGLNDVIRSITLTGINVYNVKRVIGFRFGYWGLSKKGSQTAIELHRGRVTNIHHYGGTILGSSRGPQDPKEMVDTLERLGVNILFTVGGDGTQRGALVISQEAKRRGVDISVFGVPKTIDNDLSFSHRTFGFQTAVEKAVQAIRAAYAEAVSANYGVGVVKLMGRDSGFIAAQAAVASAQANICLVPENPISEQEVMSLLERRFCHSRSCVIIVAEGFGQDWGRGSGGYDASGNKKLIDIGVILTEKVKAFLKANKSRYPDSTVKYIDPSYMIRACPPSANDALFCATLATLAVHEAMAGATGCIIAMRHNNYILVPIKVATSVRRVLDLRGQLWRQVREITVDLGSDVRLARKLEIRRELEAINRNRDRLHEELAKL
# Experiment: qHTS Assay to Find Inhibitors of T. brucei phosphofructokinase: hit validation (AID 492961);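 further: luminescence reports ADP formed as PFK phosphorylates fructose-6-phosphate with ATP; on the % scale 0 is the no-effect control and ±100 the full control effect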
# Conditions: T. brucei PFK, ADP-Glo luminescence; series mostly up to 24.3 µM; activity change, negative = inhibition: at the top concentration
# Outline: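 Percent activity derived from corrected luminescence, normalized between 0x and 1x enzyme controls, then fitted to concentration-response curves. Conditions: 1.25 nM PFK, 0.1 mM ATP, 0.5 mM F6P, 45 min RT.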
row,SMILES,"activity change, negative = inhibition"
1,CC1(C)S[C@H]2C(NC(=O)[C@@H](N)c3ccc(O)cc3)C(=O)N2[C@@H]1C(=O)O (stereo not given in full),-2.09% [at 51.4 µM] (inactive)
2,CN(C)CCc1c[nH]c2ccc(CC3COC(=O)N3)cc12 (stereo not given),0.265% [at 51.4 µM] (inactive)
3,C[C@@]12CCC(=O)C=C1C=CC1C2CC[C@]2(C)C1CC[C@@]21CCC(=O)O1 (stereo not given in full),1.44% [at 51.4 µM] (inactive)
4,NC(CCC(=O)N[C@@H](CS)C(=O)NCC(=O)O)C(=O)O (stereo not given in full),-2.5% [at 51.4 µM] (inactive)
5,CC(C)Oc1ccc2c(=O)cc(-c3ccccc3)oc2c1,-4.87% [at 51.4 µM] (inactive)
6,CCCCCCCCCc1ccc(OCCOCCOCCOCCOCCOCCOCCOCCOCCO)cc1,0.426% [at 51.4 µM] (inactive)
7,CC(=O)O[C@@]1(C(C)=O)CCC2C3CC(C)C4=CC(=O)CC[C@@]4(C)C3CC[C@]21C (stereo not given in full),1.35% [at 51.4 µM] (inactive)
8,N[C@@H]1C(O)OC(CO)C(O)C1O (stereo not given in full),13.3% [at 51.4 µM] (inactive)
9,CC(=O)OCC(=O)[C@@]12OC3(CCCC3)OC1CC1C3CCC4=CC(=O)C=C[C@@]4(C)[C@]3(F)C(O)C[C@]12C (stereo not given in full),7.37% [at 51.4 µM] (inactive)
10,CCC1OC(=O)CC(O)C(C)[C@@H](O[C@@H]2OC(C)[C@H](O[C@@H]3C[C@@](C)(O)C(O)C(C)O3)C(N(C)C)C2O)[C@H](CC=O)CC(C)C(=O)/C=C/C(C)=C/[C@@H]1COC1OC(C)C(O)C(OC)[C@@H]1OC (stereo not given in full),-6.06% [at 51.4 µM] (inactive)
11,CCC(=O)O[C@@]1(C(=O)CCl)C(C)CC2C3CCC4=CC(=O)C=C[C@@]4(C)[C@]3(F)C(O)C[C@]21C (stereo not given in full),-1.81% [at 51.4 µM] (inactive)
12,CC(=O)[C@]1(O)CCC2C3C=C(Cl)C4=CC(=O)C5CC5[C@@]4(C)C3CC[C@]21C (stereo not given in full),0.14% [at 51.4 µM] (inactive)
13,CO[C@]12C(COC(N)=O)C3=C(C(=O)C(C)=C(N)C3=O)N1CC1NC12 (stereo not given in full),7.03% [at 51.4 µM] (inactive)
14,COC1OC(CO)C(OC2OC(C(=O)O)C(OC3OC(COS(=O)(=O)O)C(OC4OC(C(=O)O)C(OC5OC(CO)C(OC6OC(C(=O)O)C(OC7OC(COS(=O)(=O)O)C(OC8OC(C(=O)O)=C[C@H](O)C8OS(=O)(=O)O)C(O)C7NC(C)=O)[C@@H](O)C6O)C(O)C5NC(C)=O)[C@@H](O)C4O)C(O)C3NC(C)=O)[C@@H](O)C2O)C(O)C1NC(C)=O (stereo not given in full),1.81% [at 51.4 µM] (inactive)
15,C[C@@]12C=CC(=O)C=C1CCC1C3CC(O)[C@@](O)(C(=O)CO)[C@]3(C)CC(O)[C@]12F (stereo not given in full),5.59% [at 51.4 µM] (inactive)
16,CCC1OC(=O)C(C)[C@@H](O[C@H]2C[C@@](C)(OC)C(O)C(C)O2)C(C)[C@@H](O[C@@H]2OC(C)CC(N(C)C)C2O)[C@@](C)(O)CC(C)C(=O)[C@@H](C)C(O)[C@]1(C)O (stereo not given in full),-6.49% [at 51.4 µM] (inactive)
17,CC1C2CCC3C4CC=C5CC(N(C)C)CC[C@@]5(C)C4CC[C@@]32CN1C (stereo not given in full),0% [at 51.4 µM] (inactive)
18,COC1CC(O[C@H]2/C(C)=C/CC3CC(C[C@]4(CCC(C)C(C5CCCCC5)O4)O3)OC(=O)[C@H]3C=C(C)/C(=N/O)C4OC/C(=C\C=C\[C@@H]2C)[C@@]43O)OC(C)C1O (stereo not given in full),-0.541% [at 51.4 µM] (inactive)
19,C#C[C@]1(O)CCC2C3CCC4=CC(=O)CCC4C3CC[C@@]21C (stereo not given in full),-1.48% [at 51.4 µM] (inactive)
20,OCC1OC(n2cnc3c(=S)nc[nH]c32)C(O)C1O (stereo not given),-1.92% [at 51.4 µM] (inactive)
